Pf Dd2 inh – qHTS Primary assay for Inhibitors of Plasmodium falciparum Dd2 growth in vitro; P. falciparum Dd2 growth, SYBR Green, 72 h; Potency, µM (highest dose often 28.9 µM), usual class: inhibitors; 120,000 tested, 4.3% active; active means well fitted inhibition curve with a large enough effect; further: nearly all actives have a fitted effect of over 65% in size
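Infected erythrocytes (Dd2, 0.3% parasitemia, 2.5% hematocrit final) are added to compound in RPMI-1640/Albumax II medium, grown 72 h at 37C in low oxygen, then lysed with saponin/Triton-X containing SYBR Green and read by fluorescence.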
Large screens that a line does not name were inactive; ! = not confirmed by another sample. The entries come from a sample that favours hits as a whole.

O=C(NCc1ccccc1Cl)C1CCN(c2cnc3nccnc3c2)CC1	none
COc1ccc(Nc2nnc(-n3nc(C)cc3C)c3ccccc23)cc1	none
O=C1NC2(Cc3ccccc31)CN(CC1CCNC1)C2 (stereo not drawn)	none
CC(=O)c1ccc(NC(=O)N[C@@H]2C=C(C(=O)N[C@H](C)C(N)=O)C[C@@H](O)[C@@H]2O)cc1	none
CCN1C(C(=O)c2ccccc2)=C(NC(=O)c2ccc(Cl)cc2)c2ccccc2S1(=O)=O	Pf Dd2 inh 13µM
CCN1CCN(CCCNC(=O)c2cnn(-c3ccccc3)c2C2CCN(C(=O)OC(C)(C)C)CC2)CC1	none
Fc1ccc2nc([C@H]3CCN(Cc4cccs4)C3)[nH]c2c1	Pf Dd2 inh 11.2µM
COc1cccc(C(=O)NCC2CCCN(Cc3nc4ccccc4[nH]3)C2)c1OC (stereo not drawn)	none
Cc1ccc(CN[C@@H]2CO[C@H](CNS(=O)(=O)c3ccc(C)cc3)[C@H]2O)cc1	none
COc1cccc(NC(=O)c2cc3c(-c4ccc(Cl)cc4)nn(C)c3s2)c1	Pf Dd2 inh 3.2µM
Cc1ccc(CSC2=Nc3ccccc3C3=NC(CCC(=O)NCCc4ccccc4)C(=O)N23)cc1 (stereo not drawn)	Pf Dd2 inh 10µM
Cc1cc(CNC(=O)[C@@H]2CCC[C@@H](NCC3CC3)CN(C)C(=O)C2)no1	none
O=[S+]1([O-])NC2(CCCN(Cc3ccc(C(F)(F)F)cc3)C2)COc2ccccc21 (stereo not drawn)	none
Clc1ccc(-c2cnc([C@@H]3COCCN3Cc3ccccc3)[nH]2)cc1	Pf Dd2 inh 10µM
COc1ccc(-c2cc(N3CCCC(NC(=O)Cc4ccc(F)cc4)C3)n[nH]2)cc1 (stereo not drawn)	none
CCOc1cc(=O)n2c(c1C(=O)N1CCN(c3cccc(Cl)c3)CC1)CCCC2	none
O[C@@H]1CN(Cc2ccc(-n3cccn3)cc2)CC[C@H]1c1ccc(F)cc1	Pf Dd2 inh 3.55µM
CCc1nc(-c2c3n(c(=O)n(Cc4ccccc4OC)c2=O)CCCCC3)no1	none
O=C1CCC2(CNC(=O)c3ccco3)CCCC=C2N1 (stereo not drawn)	none
CN(Cc1ccccc1)C(=O)C1=NO[C@@H]2CN(Cc3ccc(F)cc3)C[C@H]12	none
CCS(=O)(=O)Nc1ccc(C2(C(=O)NCc3cccs3)CCCCC2)cc1	none
CCNC(=O)c1ccc(CSc2nc3ccncc3n2Cc2ccc(F)cc2)cc1	Pf Dd2 inh 7.9µM
COCCNC(=O)CCCN1C(=O)COc2ccc(C(=O)COc3ccc(C(C)(C)C)cc3)cc21	none
NCCC(=O)N1CCCC(N2CCN(Cc3ccc4c(c3)OCO4)CC2)C1 (stereo not drawn)	none
COc1cccc(CNC(=O)[C@@H]2C[C@@H](O)CN2C2CCN(C(=O)COc3ccccc3)CC2)c1	none
C[C@@]1(O)CCN(Cc2cccc(F)c2)C[C@H]1N1CCCC1	none
Cc1cccc(-c2nn3c(=O)cc(CN4CCN(C(=O)c5ccccc5Br)CC4)nc3s2)c1	none
COc1ccc(Cn2c(-c3cccc(Cl)c3)nc(C)c(CCO)c2=O)cc1F	none
COc1ccc(-c2cc(C[C@@H]3CC[C@H](O)[C@@H](CNC(=O)Nc4ccccc4)O3)no2)cc1	none
CCc1ccccc1NC(=O)N1CCC(Oc2ncccc2C(=O)N2CCOCC2)C1 (stereo not drawn)	none
CC1CCN(C(=O)Cn2c(-c3cccs3)cc3cc(Cl)ccc32)CC1	none
CCC(=O)N(C1CCOCC1)C1CCN(C(=O)c2ccncc2)CC1	none
COc1ccc(C(=O)NCC2(COc3cnccn3)C[C@@H](O)[C@@H](O)C2)cc1 (stereo partly drawn)	none
Cc1noc([C@@H]2CC(F)(F)CN2C(=O)COc2ccccc2)n1	none
COc1ccc(CN(Cc2ccco2)C(=O)COc2ccccc2Cl)cc1	none
CCc1ccc(-n2c(=O)c3cccnc3n2CC(=O)NCc2ccc(F)cc2)cc1	none
CCN1CCCC2(Cc3ccccc3CN(C(=O)C(C)C)C2)C1 (stereo not drawn)	Pf Dd2 inh 11µM
COCCNC(=O)C(NC(=O)c1cccc(OC)c1)C1CCN(C(=O)c2ccc(C)cc2)CC1 (stereo not drawn)	none
CN(CC(O)COc1cccc(CNCCOc2ccccc2)c1)C1CCCCC1 (stereo not drawn)	Pf Dd2 inh 4.5µM
CNC(=O)CCc1ccnc(N2CCCC2)c1	none
CN1CCN(c2nc3c(c(=O)[nH]2)CCN(Cc2cccn2C)CC3)CC1	none
CCC(C)NC(=O)CCSc1nc(-c2ccc(OC)cc2)cc(C(F)(F)F)n1 (stereo not drawn)	Pf Dd2 inh 11.2µM
O=C(c1ccc2c(c1)N(Cc1ccc(Cl)cc1)C(=O)c1ccccc1S2=O)N1CCCCC1 (stereo not drawn)	none
CCN1CCC2(CCC1=O)CN(C(=O)CCc1cccnc1)CCN2C (stereo not drawn)	none
COC(=O)CNC(=O)c1cc(Br)cn2ccnc12	none
CCc1ccc(C(=O)N2CCC(c3n[nH]c(=O)n3Cc3ccc(F)cc3)CC2)cc1	none
COC[C@@H]1CN(C(=O)c2ncccc2C)C[C@H]1c1ccncc1	none
Cc1ccc2c(CC(=O)Nc3cccc(C(F)(F)F)c3)coc2c1	none
Cc1cccc(CNC(=O)c2c(C)noc2-c2ccc(C(C)(C)C)cc2)c1	none
COc1ccccc1-c1nnc2n1C(C(=O)NCCc1ccc(Cl)cc1)CC2 (stereo not drawn)	Pf Dd2 inh 1.8µM
CN(C)c1ccc(CN2CCC3(Cc4ccccc4NC3=O)C2)cc1 (stereo not drawn)	Pf Dd2 inh 10µM
CCNc1sc(S(C)(=O)=O)nc1S(=O)(=O)c1ccc(C)cc1	none
COc1ccc(CNC2CN(C(=O)OC(C)(C)C)C2)cc1	none
CCCc1ccc(S(=O)(=O)N2CCC(c3nnc(-c4cccc(C)c4)o3)CC2)cc1	Pf Dd2 inh 11µM
Cc1nccc(-c2ccccc2)c1C(=O)N1CCOCC1CC(=O)N(C)C (stereo not drawn)	none
COc1ccc(CC(=O)N2CCN(c3cc(-c4ccccc4)[nH]n3)CC2)cc1OC	none
O=C(NCc1ccc(Cl)nc1)c1cn2c(n1)CN(C(=O)c1ccccc1F)CC2	none
Cc1ccc(CNC(=O)c2cc3cn(C(C)C)cc3s2)cc1	none
CCn1c(=O)c2cc(C(=O)NCCCN3CCC(C)CC3)sc2c2ccccc21	none
COc1ccc(-c2cc(N3CCCN(C(=O)c4ccccc4)CC3)n[nH]2)cc1	none
Cc1ccc(CN2C(=O)[C@@H]3C[C@@H](O)CN3C3(CN(Cc4ccc(Cl)cc4)C3)C2=O)o1	none
O=C1CC2(CCN(Cc3ccc(F)cc3)CC2)Oc2ccccc2N1	none
CC(C)NC(=O)N1CCC2(CC1)C(=O)NCN2C(=O)Cc1ccc(O)cc1	none
Cc1ccccc1CC(=O)NC1CCN(c2cc(-c3ccccc3)[nH]n2)C1 (stereo not drawn)	none
COC(=O)c1c(-c2ccc(Cl)cc2)noc1N1CCN(c2ccc(C)cc2C)CC1	Pf Dd2 inh 8.9µM
COc1ccccc1Cn1ccn(CC(=O)Nc2c(C)cc(C)cc2C)c(=O)c1=O	none
CC(C)CNc1ccc2c(n1)C(C)(C(=O)Nc1ccn(C)n1)CN(Cc1ccccc1)C2 (stereo not drawn)	none
Cc1ccc(-n2c(C3CCN(C(=O)c4cccc(C)c4)CC3)n[nH]c2=O)cc1	none
COc1cccc(CN2CCCC(O)(CN3CCC4(CC3)OCCO4)C2=O)c1 (stereo not drawn)	none
